Measured values: PubChem BioAssay (NCI)
The panel holds about 83,000 compounds, 20% with a hit somewhere; the sample as a whole holds those more often.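 Treatment: one concentration, 48 hours, 96-well format. Scoring: percent growth, with anything below 10 considered active.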 Unmarked numbers belong to inactive results. The source made the active and inactive calls.

Legend:
Test in all cases: NCI-60 one-dose screen, 48 h (100 = growth as untreated, 0 = no growth, -100 = all killed)
Details in all cases: 10 µM unless noted
[1] = test system: NCI-H23 lung
[2] = test system: NCI-H226 lung
[3] = test system: NCI-H322M lung
[4] = test system: HOP-62 NSCLC
[5] = test system: NCI-H460 lung
[6] = test system: HOP-92 NSCLC
[7] = test system: NCI-H522 lung
[8] = test system: A549/ATCC NSCLC
[9] = test system: 786-0 renal
[10] = test system: COLO 205 colon
[11] = test system: DU-145 prostate
[12] = test system: K-562 leukemia
[13] = test system: MALME-3M melanoma
[14] = test system: MDA-MB-231 breast
[15] = test system: RXF 393 renal
[16] = test system: SF-268 CNS
[17] = test system: SF-295 CNS
[18] = test system: SF-539 CNS
[19] = test system: UACC-257 melanoma
[20] = test system: M14 melanoma

| Structure (SMILES) | growth [1] | growth [2] | growth [3] [%] | growth [4] | growth [5] | growth [6] | growth [7] | growth [8] | growth [9] | growth [10] | growth [11] | growth [12] | growth [13] | growth [14] | growth [15] | growth [16] [%] | growth [17] | growth [18] | growth [19] | growth [20] |
| --- | --- | --- | --- | --- | --- | --- | --- | --- | --- | --- | --- | --- | --- | --- | --- | --- | --- | --- | --- | --- |
| COc1cc(-c2cc3ncccc3c3[nH]c(=O)c4cccnc4c23)cc(OC)c1OC | 44.5% | 28.3% | 52.6 | 30.3% | 8.58% (active) | 30.6% | 34.3% | 23.8% | 24.7% | -18.6% (active) | 14.1% | 10.5% | 55.4% | 36.7% | -3.08% (active) | 51.2 | 12.6% | 5.37% (active) | 51.5% | 12.8% |
| CC(=O)Nc1cc(F)cc(C(F)(F)F)c1Cl | 92.2% | 91% | 98.7 | 99.3% | 98.6% | 93.7% | 100% | 103% | 94.3% | 109% | 108% | 112% | 100% | 110% | 89.4% | 98.2 | 102% | 97.6% | 103% | 99.2% |
| COc1ccc(-n2c(/C=C/c3ccc(O)c(OC)c3)cc(/C=C/c3ccc(O)c(OC)c3)nc2=O)cc1 | 42.5% | 70.7% | 83.6 | 63.4% | 78% | 79.8% | 29.3% | 79.1% | 82.8% | 56.8% | 68.9% | 11.8% | 85% | 43.8% | 45.4% | 41.4 | 82.3% | 39% | 82.2% | 40.4% |
| NCCn1cc(-c2nc(-c3c[nH]c4ncccc34)cs2)c2ccccc21 | 83% | 70.6% | 74.6 | 75.4% | 89.8% | 54.3% | 90.4% | 76.8% | 89.8% | 96.7% | 99.5% | 82.9% | 73.8% | 66.2% | 84.9% | 84.7 | 105% | 90.2% | 92.8% | 96.9% |
| Cc1ccnc2c(OCc3ccccc3)cccc12 | 93.5% | 81.9% | 76.4 | 106% | 86.1% | 53.4% | 105% | 93.5% | 96.1% | 113% | 97.1% | 99.2% | 84.4% | 72.1% | 95.1% | 92.5 | 89.9% | 104% | 115% | 93.4% |
| CCN1CCN(C(=O)[C@]23CCC(C)(C)C[C@@H]2C2=CC[C@@H]4[C@@]5(C)C/C(=C/c6ccncc6)C(=O)C(C)(C)[C@@H]5CC[C@@]4(C)[C@]2(C)CC3)CC1 | -7.07% (active) | -42.8% (active) | 27 | -66.9% (active) | -64.7% (active) | -11% (active) | -59% (active) | 4.33% (active) | -73.6% (active) | -15.3% (active) | -16.9% (active) | -13.1% (active) | -87.9% (active) | -59.9% (active) | -93.3% (active) | 14.8 | -55.9% (active) | -96.4% (active) | -2.01% (active) | -76% (active) |
| COc1cc(/C=N/NC(=S)NNC(=S)NC2CCCCC2)cc(OC)c1OC | 97.4% | 91.2% | 93.7 | 94.8% | 97.1% | 91.2% | 89.3% | 100% | 102% | 102% | 92.5% | 88.6% | 95.2% | 77.2% | 95.6% | 102 | 98.7% | 94.8% | 107% | 95.2% |
